{"source": "ChEMBL document CHEMBL5606460", "about": "“ASAP - DENV-2 NS2B-NS3 protease fluorescence single point” (2024)", "target": "Genome polyprotein (dengue virus type 2) (UniProt P29990)", "key": {"[1]": {"conditions": "Thailand/16681/1984, Concentration 25.0 uM, Number of replicates 1.0"}}, "note": "Screen size: about 2,000 compounds; about 110 (5.5%) showed an effect of 50% or more. This is one part of a sample in which strong results are shown more often than they occur.", "data": [{"smiles": "O=Cc1ccc(N2CCC(C(=O)N3CCc4ccc([N+](=O)[O-])cc4C3)CC2)cc1", "values": [{"measurement": "inhibition", "setting": "[1]", "result": 16.6, "unit": "%"}]}, {"smiles": "O=Cc1ccc(N2CCC(C(=O)NCC3CCC(C(F)(F)F)CC3)CC2)cc1", "note": "(centres undefined)", "values": [{"measurement": "inhibition", "setting": "[1]", "result": 12.8, "unit": "%"}]}, {"smiles": "Cc1cc(C)nc(CCNC(=O)C2CCN(c3ccc(C=O)cc3)CC2)n1", "values": [{"measurement": "inhibition", "setting": "[1]", "result": 10.6, "unit": "%"}]}, {"smiles": "C[C@@H](CNc1cc(Cl)cc(C(=O)NC(C)(C)CO)c1)c1ccc(F)cc1", "values": [{"measurement": "inhibition", "setting": "Thailand/16681/1984, Concentration 49.5 uM, Number of replicates 2.0, Standard deviation 1.7964155145983758 %", "result": -4.87, "unit": "%"}, {"measurement": "inhibition", "setting": "Thailand/16681/1984, Concentration 99.01 uM, Number of replicates 2.0, Standard deviation 2.367041527999976 %", "result": -8.66, "unit": "%"}]}, {"smiles": "O=Cc1ccc(N2CCC(C(=O)NCc3ccc(Br)cn3)CC2)cc1", "values": [{"measurement": "inhibition", "setting": "[1]", "result": 13.7, "unit": "%"}]}, {"smiles": "Cc1cc(CO)c2cccc(NC(=O)[C@@H]3CCCC[C@H]3C(=O)O)c2n1", "values": [{"measurement": "inhibition", "setting": "Thailand/16681/1984, Concentration 49.95 uM, Number of replicates 2.0, Standard deviation 1.6403651221128503 %", "result": 4.53, "unit": "%"}, {"measurement": "inhibition", "setting": "Thailand/16681/1984, Concentration 99.9 uM, Number of replicates 2.0, Standard deviation 0.7343808497949172 %", "result": 11.1, "unit": "%"}]}, {"smiles": "Cc1cc(CO)c2cccc(NC(=O)C3CNC3)c2n1", "values": [{"measurement": "inhibition", "setting": "Thailand/16681/1984, Concentration 99.9 uM, Number of replicates 2.0, Standard deviation 1.2849235527062883 %", "result": -8.19, "unit": "%"}]}, {"smiles": "Cc1cc(CO)c2cccc(NC(=O)C3CCC(N)CC3)c2n1", "note": "(centres undefined)", "values": [{"measurement": "inhibition", "setting": "Thailand/16681/1984, Concentration 49.95 uM, Number of replicates 2.0, Standard deviation 0.3430335372049546 %", "result": 80.8, "unit": "%"}, {"measurement": "inhibition", "setting": "Thailand/16681/1984, Concentration 99.9 uM, Number of replicates 2.0, Standard deviation 0.009052468710563864 %", "result": 98.8, "unit": "%"}]}, {"smiles": "Cc1cc(CO)c2cccc(NC(=O)C3CCN(C)CC3)c2n1", "values": [{"measurement": "inhibition", "setting": "Thailand/16681/1984, Concentration 99.9 uM, Number of replicates 2.0, Standard deviation 2.5723142976307076 %", "result": 0.725, "unit": "%"}]}, {"smiles": "Cc1cc(CO)c2cccc(NC(=O)CNC3CC3)c2n1", "values": [{"measurement": "inhibition", "setting": "Thailand/16681/1984, Concentration 49.95 uM, Number of replicates 2.0, Standard deviation 1.6119901778213759 %", "result": 15.9, "unit": "%"}, {"measurement": "inhibition", "setting": "Thailand/16681/1984, Concentration 99.9 uM, Number of replicates 2.0, Standard deviation 1.4451149573517064 %", "result": 30.7, "unit": "%"}]}, {"smiles": "Cc1cc(CO)c2cccc(NC(=O)[C@@H]3CCCC[C@H]3N)c2n1", "values": [{"measurement": "inhibition", "setting": "Thailand/16681/1984, Concentration 49.95 uM, Number of replicates 2.0, Standard deviation 4.042326157041073 %", "result": -9.54, "unit": "%"}]}, {"smiles": "Cc1cc(CO)c2cccc(NC(=O)C3CCC(CN)CC3)c2n1", "note": "(centres undefined)", "values": [{"measurement": "inhibition", "setting": "Thailand/16681/1984, Concentration 49.95 uM, Number of replicates 2.0, Standard deviation 1.7984525560806044 %", "result": 96, "unit": "%"}, {"measurement": "inhibition", "setting": "Thailand/16681/1984, Concentration 99.9 uM, Number of replicates 2.0, Standard deviation 0.012834221133749364 %", "result": 98.2, "unit": "%"}]}, {"smiles": "Cc1cc(CO)c2cccc(NC(=O)[C@H]3CCNC3)c2n1", "values": [{"measurement": "inhibition", "setting": "Thailand/16681/1984, Concentration 49.95 uM, Number of replicates 2.0, Standard deviation 1.8979597481282788 %", "result": -0.539, "unit": "%"}, {"measurement": "inhibition", "setting": "Thailand/16681/1984, Concentration 99.9 uM, Number of replicates 2.0, Standard deviation 1.976292784952565 %", "result": 2.99, "unit": "%"}]}, {"smiles": "Cc1cc(CO)c2cccc(NC(=O)C3CC(N)C3)c2n1", "note": "(centres undefined)", "values": [{"measurement": "inhibition", "setting": "Thailand/16681/1984, Concentration 49.95 uM, Number of replicates 2.0, Standard deviation 0.3514210972334106 %", "result": 31.4, "unit": "%"}, {"measurement": "inhibition", "setting": "Thailand/16681/1984, Concentration 99.9 uM, Number of replicates 2.0, Standard deviation 0.19619256829384746 %", "result": 78.8, "unit": "%"}]}, {"smiles": "Cc1cc(CO)c2cccc(NC(=O)[C@@H]3CC(=O)CCN3)c2n1", "values": [{"measurement": "inhibition", "setting": "Thailand/16681/1984, Concentration 49.95 uM, Number of replicates 2.0, Standard deviation 1.684279261738791 %", "result": 1.29, "unit": "%"}, {"measurement": "inhibition", "setting": "Thailand/16681/1984, Concentration 99.9 uM, Number of replicates 2.0, Standard deviation 1.6842793565692 %", "result": -1.57, "unit": "%"}]}, {"smiles": "CN(CCc1ccccc1F)C(=O)C1CCN(c2ccc(C=O)cc2)CC1", "values": [{"measurement": "inhibition", "setting": "[1]", "result": 13.4, "unit": "%"}]}, {"smiles": "O=Cc1ccc(N2CCC(C(=O)Nc3ccc([N+](=O)[O-])c4ccccc34)CC2)cc1", "values": [{"measurement": "inhibition", "setting": "[1]", "result": 13.5, "unit": "%"}]}, {"smiles": "CN(Cc1nc2ccsc2c(=O)[nH]1)C(=O)C1CCN(c2ccc(C=O)cc2)CC1", "values": [{"measurement": "inhibition", "setting": "[1]", "result": 11.8, "unit": "%"}]}, {"smiles": "O=Cc1ccc(N2CCC(C(=O)N[C@H](c3ccccc3)C(F)(F)F)CC2)cc1", "values": [{"measurement": "inhibition", "setting": "[1]", "result": 13.1, "unit": "%"}]}, {"smiles": "Cc1cc(CO)c2cccc(Cc3cccc(C(=O)Nc4cc(C)[nH]n4)c3)c2n1", "values": [{"measurement": "inhibition", "setting": "Thailand/16681/1984, Concentration 49.95 uM, Number of replicates 2.0, Standard deviation 1.9137700846759278 %", "result": 0.711, "unit": "%"}, {"measurement": "inhibition", "setting": "Thailand/16681/1984, Concentration 99.9 uM, Number of replicates 2.0, Standard deviation 1.69961162141419 %", "result": 3.33, "unit": "%"}]}, {"smiles": "Cc1cc(CO)c2cccc(CC(=O)Nc3cc(C)[nH]n3)c2n1", "values": [{"measurement": "inhibition", "setting": "Thailand/16681/1984, Concentration 49.95 uM, Number of replicates 2.0, Standard deviation 0.6660500187655393 %", "result": 4.74, "unit": "%"}, {"measurement": "inhibition", "setting": "Thailand/16681/1984, Concentration 99.9 uM, Number of replicates 2.0, Standard deviation 2.9944546877986085 %", "result": 12.6, "unit": "%"}]}, {"smiles": "Cc1cc(CO)c2cccc(CC(=O)Nc3cc(C)on3)c2n1", "values": [{"measurement": "inhibition", "setting": "Thailand/16681/1984, Concentration 49.95 uM, Number of replicates 2.0, Standard deviation 0.056769444720657654 %", "result": 98.7, "unit": "%"}, {"measurement": "inhibition", "setting": "Thailand/16681/1984, Concentration 99.9 uM, Number of replicates 2.0, Standard deviation 0.01177144620169866 %", "result": 99.4, "unit": "%"}]}, {"smiles": "Cc1cc(CO)c2cccc(Cc3ccccc3C(=O)Nc3cc(C)on3)c2n1", "values": [{"measurement": "inhibition", "setting": "Thailand/16681/1984, Concentration 49.95 uM, Number of replicates 2.0, Standard deviation 1.5788782649320652 %", "result": 8.61, "unit": "%"}, {"measurement": "inhibition", "setting": "Thailand/16681/1984, Concentration 99.9 uM, Number of replicates 2.0, Standard deviation 0.4297535440018178 %", "result": 25.7, "unit": "%"}]}, {"smiles": "Cc1cc(CO)c2cccc(CC(=O)NCc3c(C)noc3C)c2n1", "values": [{"measurement": "inhibition", "setting": "Thailand/16681/1984, Concentration 49.95 uM, Number of replicates 2.0, Standard deviation 0.8979901952671747 %", "result": -6.95, "unit": "%"}, {"measurement": "inhibition", "setting": "Thailand/16681/1984, Concentration 99.9 uM, Number of replicates 2.0, Standard deviation 0.7380557178102791 %", "result": -7.49, "unit": "%"}]}, {"smiles": "Cc1cc(CO)c2cccc(Cc3cccc(C(=O)Nc4cc(C)on4)c3)c2n1", "values": [{"measurement": "inhibition", "setting": "Thailand/16681/1984, Concentration 49.95 uM, Number of replicates 2.0, Standard deviation 1.544383261062021 %", "result": 29.6, "unit": "%"}, {"measurement": "inhibition", "setting": "Thailand/16681/1984, Concentration 99.9 uM, Number of replicates 2.0, Standard deviation 16.942938692438737 %", "result": 63.9, "unit": "%"}]}, {"smiles": "COc1ccc(-c2cc(NC(=O)C3CCN(c4ccc(C=O)cc4)CC3)[nH]n2)cc1", "values": [{"measurement": "inhibition", "setting": "[1]", "result": 0.343, "unit": "%"}]}, {"smiles": "c1cnc2c(C3CCN(Cc4cscn4)CC3)c[nH]c2c1", "values": [{"measurement": "inhibition", "setting": "Thailand/16681/1984, Concentration 49.5 uM, Number of replicates 2.0, Standard deviation 1.714470745737797 %", "result": -3.42, "unit": "%"}, {"measurement": "inhibition", "setting": "Thailand/16681/1984, Concentration 99.01 uM, Number of replicates 2.0, Standard deviation 2.482934234636928 %", "result": -3.54, "unit": "%"}, {"measurement": "inhibition", "setting": "Thailand/16681/1984, Concentration 198.0 uM, Number of replicates 2.0, Standard deviation 1.6201369950511377 %", "result": -3.14, "unit": "%"}]}, {"smiles": "C[C@@H](Cc1ccc(O)cc1)NC(=O)C1CCN(c2ccc(C=O)cc2)CC1", "values": [{"measurement": "inhibition", "setting": "[1]", "result": 12.7, "unit": "%"}]}]}
